Laboratory results as given in PubChem BioAssay (NCATS).
Records with an inconclusive call do not appear. Activity calls are given as the source filed them. Unless noted, the call rests on the fitted dose curve; in most records, active means well fitted curve in the direction sought with a large enough effect; inconclusive means small, poorly fitted or top-dose-only effect, or another doubt; inactive means no such curve, though single readings can be large; an effect the other way counts as inactive or inconclusive.

Assays:
[1] = AP1 Signaling Pathway (AID 357; active means well fitted curve in either direction with a large enough effect, not every such curve was filed as active;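 further: ME-180 reporter cells stimulated with EGF at its EC50 level; on the % scale 0 is the no-effect control and ±100 the full control effect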)
In short: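 AP-1-bla ME-180 cells, Opti-MEM + 0.5% dialyzed FBS, plated overnight 37 °C. Cpd titration + EC50 EGF, 5 h 37 °C. CCF4 2.5 h RT; ex 405, em 460/530 ratio → %activity, AC50.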

[2] = NFAT Signaling Pathway (AID 444; active means well fitted curve in either direction with a large enough effect, not every such curve was filed as active;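 further: carbachol stimulus at about its EC50 of 1 µM final; on the % scale 0 is the no-effect control and ±100 the full control effect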); settings: Jurkat NFAT-bla M1, carbachol, beta-lactamase ratio, 5 h; at 17.2 µM (top of the series)
In short: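 Jurkat cells with NFAT-driven β-lactamase reporter and co-expressed M1 receptor, stimulated with carbachol (final 1 uM, ~EC50), compound titration, 5 h at 37 °C. CCF4 loaded 1 h at RT; 460/530 nm ratio gave %activity and AC50.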

[3] = target: Glucocorticoid receptor (Homo sapiens) (UniProt P04150); test: GR-GFP Redistribution (AID 450;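 active means compounds whose dose series gives a full or clear partial fitted curve of increased nuclear translocation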; further: potency means the concentration at half of the fitted maximal effect); settings: U2OS GR-GFP nuclear translocation, laser cytometry, 2 h
Chain of Glucocorticoid receptor (Homo sapiens) (P04150 whole entry, looked up): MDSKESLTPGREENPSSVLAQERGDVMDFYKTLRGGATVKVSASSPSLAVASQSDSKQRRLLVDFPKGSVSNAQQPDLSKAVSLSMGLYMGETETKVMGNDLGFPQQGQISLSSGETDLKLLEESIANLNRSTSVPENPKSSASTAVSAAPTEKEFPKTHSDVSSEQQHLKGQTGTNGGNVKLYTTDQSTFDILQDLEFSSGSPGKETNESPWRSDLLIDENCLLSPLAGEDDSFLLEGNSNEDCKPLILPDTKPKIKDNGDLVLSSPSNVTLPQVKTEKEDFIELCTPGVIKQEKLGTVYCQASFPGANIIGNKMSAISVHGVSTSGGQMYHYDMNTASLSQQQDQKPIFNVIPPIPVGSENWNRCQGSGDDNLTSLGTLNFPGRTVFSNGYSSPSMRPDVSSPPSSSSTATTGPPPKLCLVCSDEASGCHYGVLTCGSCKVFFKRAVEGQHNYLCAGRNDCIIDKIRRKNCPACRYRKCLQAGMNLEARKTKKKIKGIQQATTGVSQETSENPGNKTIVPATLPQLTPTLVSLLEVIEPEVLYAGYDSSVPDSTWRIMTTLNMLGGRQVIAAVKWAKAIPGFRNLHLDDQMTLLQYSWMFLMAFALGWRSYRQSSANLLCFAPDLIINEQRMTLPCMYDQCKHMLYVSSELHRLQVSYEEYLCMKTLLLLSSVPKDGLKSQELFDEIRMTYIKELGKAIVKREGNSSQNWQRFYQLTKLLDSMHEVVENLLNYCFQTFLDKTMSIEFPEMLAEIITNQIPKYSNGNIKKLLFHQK

[4] = qHTS Assay for Identification of Small Molecule Agonists for Hypoxia Response Element Signaling Pathway (AID 914; active means well fitted activation curve with a large enough effect in the signal ratio, with a control signal flat, not every such curve was filed as active; the % refers to the signal ratio; further: % of control where 0% means no effect); settings: ME-180 HRE-bla reporter, beta-lactamase ratio, CoCl2, 17 h; activation: stronger effect = higher value
In short: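 Positive modulation of EC50 CoCl2-induced hypoxia response element signaling is measured in ME-180 cells with a beta-lactamase reporter. Compounds are titrated, incubation runs 17 hours, and %Activity derives from the blue/green ratio.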

[5] = J3T Cancer Cell Toxicity qHTS against the NCATS CANVASS Library (AID 1347371)
In short: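 Cells plated at 500 per well, compounds pin-transferred, plates incubated 72 hr at 37C, then CellTiterGlo added and luminescence read to measure ATP content.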

[6] = target: Nuclear receptor subfamily 1 group I member 3 (Homo sapiens) (UniProt Q14994); test: qHTS for Constitutive Androstane Receptor (CAR) Antagonist screened against the NCATS CANVASS Library (AID 1347372);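 further: cells stimulated with 50 nM CITCO agonist so inhibition reflects antagonism; on the % scale 0 is the no-effect control and ±100 the full control effect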
Chain of Nuclear receptor subfamily 1 group I member 3 (Homo sapiens) (Q14994 whole entry, looked up): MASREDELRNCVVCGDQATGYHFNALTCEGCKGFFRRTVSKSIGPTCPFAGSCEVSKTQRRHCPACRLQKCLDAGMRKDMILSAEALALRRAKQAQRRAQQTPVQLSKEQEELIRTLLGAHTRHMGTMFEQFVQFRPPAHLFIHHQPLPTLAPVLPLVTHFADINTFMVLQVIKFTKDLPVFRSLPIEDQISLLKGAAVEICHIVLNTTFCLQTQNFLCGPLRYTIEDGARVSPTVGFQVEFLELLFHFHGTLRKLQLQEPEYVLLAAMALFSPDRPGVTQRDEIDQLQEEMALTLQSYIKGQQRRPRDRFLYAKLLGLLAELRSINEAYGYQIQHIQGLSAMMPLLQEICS
In short: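 HepG2 cells stably carrying hCAR and CYP2B6-2.2kb luciferase reporter, 2500 cells/well, compound with 50 nM CITCO agonist for 24hr at 37C. ONE-Glo luminescence measured CAR activity; CellTiter-Fluor read viability.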

[7] = target: Nuclear receptor subfamily 1 group I member 3 (Homo sapiens) (UniProt Q14994); test: qHTS for Constitutive Androstane Receptor (CAR) Agonist screened against the NCATS CANVASS Library (AID 1347373);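 further: every well also contained 1.5 µM PK11195 alongside the test compound; 0% is about no effect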
In short: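 HepG2-hCAR-CYP2B6 cells, 2500/well, attached 4hr; cpd + PK11195 1.5uM final; 24hr 37C 5% CO2. CellTiter-Fluor viability read, then ONE-Glo luminescence for CAR activation.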

[8] = qHTS for Hypoxia signaling pathway (HIF-1) antagonists against the NCATS CANVASS Library (AID 1347374);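 further: HRE-bla ME-180 cells stimulated with cobalt chloride to stabilize HIF-1alpha; on the % scale 0 is the no-effect control and ±100 the full control effect; nearly all actives have a fitted effect of over 60% in size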
In short: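 HRE-bla ME-180 cells in medium with 0.5% dialyzed FBS received compounds (11-point series) plus CoCl2 (60 uM addition stock) for 17 hrs at 37C. Beta-lactamase activity read with CCF4 (405 nm ex, 460/530 nm em); CellTiter-Glo viability measured in same wells.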

[9] = qHTS for Hypoxia signaling pathway (HIF-1) agonists against the NCATS CANVASS Library (AID 1347375); further: 0% is about no effect
In short: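 ME-180 HRE-bla reporter cells; 2,000/well, 0.5% dialyzed FBS; cpd added after 5 h, 17 h 37C/5% CO2; CCF4-AM 2 h RT; FRET 460/530 nm; CellTiter-Glo viability same wells, 30 min.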

[10] = 10-beta competent E. coli microbial cell viability qHTS against the NCATS CANVASS Library (AID 1347376); further: 0% is about no effect
In short: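 E. coli 10-beta, 0.2 OD; cpds 11-pt; o/n 37C, 5% CO2; BacTiter-Glo 20 min RT; luminescence (ATP) = viable cells. Daunomycin ctrl.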

[11] = DH5-alpha competent E. coli microbial cell viability qHTS against the NCATS CANVASS Library (AID 1347377); settings: outcome: dose series up to 46.1 µM; further: 0% is about no effect
In short: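 qHTS, 11-pt; E. coli DH5-alpha, 0.2 OD; o/n 37C/5% CO2; BacTiter-Glo, 20 min RT; luminescence.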

[12] = qHTS for Inflammasome Signaling Inhibitors: IL-1-beta AlphaLISA screen against the NCATS CANVASS Library (AID 1347379);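 further: human THP-1 cells primed with LPS then triggered with ATP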
In short: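 THP-1 cells pretreated 1 hr with compound (up to 57.5 uM final), then stimulated with LPS (250 ng/mL final) and ATP (1.25 mM final). Secreted IL-1B measured by AlphaLISA after 16 hr; glyburide as positive control.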

[13] = Inflammasome Signaling qHTS Counterscreen: IL-1-beta AlphaLISA counterscreen against the NCATS CANVASS Library (AID 1347381);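 further: cell-free check with purified IL-1β in medium and no THP-1 cells; 0% is about no effect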
In short: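 Cell-free interference check: compounds added to medium spiked with 4 pg purified IL-1β. Anti-IL-1β acceptor beads (6 ug/mL) with 0.6 nM biotinylated antibody added for 1 h at RT, then streptavidin donor beads (24 ug/mL) for 30 min in the dark. AlphaLISA read at 680/615 nm.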

[14] = qHTS for Activators of p53 Stress Response Pathway screened against the NCATS CANVASS Library (AID 1347388); further: 0% is about no effect
In short: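 p53RE-bla HCT-116 cells (4000/well) were pre-incubated for 5 h, then treated with compound (11 points) for 16 h at 37C. After 2 h with CCF4, the 460/530 nm ratio gave reporter activation; CellTiter-Glo measured viability.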

[15] = Secretion counterscreen for inhibitors of the SERCaMP assay screened against the NCATS CANVASS Library (AID 1347390);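 further: light from luciferase secreted into medium read as a measure of general secretion; on the % scale 0 is the no-effect control and ±100 the full control effect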
In short: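 SH-SY5Y cells expressing constitutively secreted GLuc, 1000 cells/well, attached 4 h at 37C, then exposed to compounds (0.001 - 77 uM, 11-pnt series) for 20 h. Coelenterazine added; luminescence read to flag secretory-pathway interferers.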

[16] = qHTS for activators of dead-cell proteases activity screened against the NCATS CANVASS Library (AID 1347392);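 further: luminescence from protease leaking out of membrane-damaged cells cleaving impermeant substrate; 0% is about no effect; rising signal means more cytotoxicity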
In short: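 HepG2 cells, 2000/well, attached 18 h at 37C, then exposed to compounds (11-point qHTS) for 5 h. Dead-cell protease release read as luminescence from cell-impermeant AAF-aminoluciferin substrate after 15 min at room temperature.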

[17] = Vero-766 cells viability qHTS against the NCATS CANVASS Library: Counterscreen for Zika virus inhibition assay (AID 1347394); further: on the % scale 0 is the no-effect control and ±100 the full control effect; nearly all actives have a fitted effect of over 60% in size
In short: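 Uninfected Vero 766 (African green monkey) cells, 1000/well, attached overnight, then exposed 72 h at 37C to compounds (11-point qHTS). Viability read by CellTiter-Glo luminescence; media-only wells served as 100% inhibition.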

[18] = qHTS for inhibitors of Wild type Zika virus screened against the NCATS CANVASS Library (AID 1347396)
In short: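 Luminescent CellTiter Glo read-out of virus-induced cytotoxicity, 72 h post-infection, in Vero 766 cells. Compounds were tested at 11 concentrations; uninfected, vehicle-treated wells defined 100% inhibition.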

[19] = Redox Reaction Profiling qHTS: Assay Interference Panel against the NCATS CANVASS Library (AID 1347401);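 further: 100% = activation by 2 µM chloranil control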
In short: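 Compounds in 11-point series incubated with 5 uM resazurin and 200 uM DTT in 50 mM HEPES pH 7.3, 50 mM NaCl. Resorufin fluorescence (Ex 525/Em 598) read before and after 15 min in the dark.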

[20] = qHTS for inhibitors of Rabies Virus screened against the NCATS CANVASS Library (AID 1347402; calls by dose curve; further: 0% is about no effect)

CN(C)[C@@H]1C(=O)C(C(N)=O)=C(O)[C@@]2(O)C(=O)C3=C(O)c4c(O)ccc(Cl)c4[C@@](C)(O)C3C[C@@H]12 (stereo partly specified)
inactive: outcome [1] | activity change, negative = inhibition [2] 0.867% | Potency [3] > 20.6 µM | activation [4] 4.51%

C/C=C1/CN2CC[C@]34C(=Nc5ccccc53)[C@@H]2C[C@@H]1[C@H]4C(=O)OC
inactive: Potency [5] | Potency [6] | outcome [7] | Potency [8] | Potency [9] | outcome [10] | outcome [11] | Potency [12] | outcome [13] | Potency [14] | Potency [15] | Potency [16] | Potency [17] | Potency [18] | Potency [19] | outcome [20]

CN1C(=O)[C@]23CC4C(C)(C)[C@@]5(C[C@@]41CN2CC[C@@]3(C)O)C(=O)Nc1c5ccc2c1OC=CC(C)(C)O2 (stereo partly specified)
inactive: Potency [5] | Potency [6] | outcome [7] | Potency [8] | Potency [9] | outcome [10] | outcome [11] | Potency [12] | outcome [13] | Potency [14] | Potency [15] | Potency [16] | Potency [17] | Potency [18] | Potency [19] | outcome [20]
